{"source": "PubChem BioAssay AID1014", "about": "(NMMLSC, 2008)", "note": "Activity calls are given as the source filed them. Cut-off read from the data, not from the text of the source: active = inhibition of mean fluorescence above about 33%; inactive = the rest."}
{"test": "blockers of bacterial quorum-sensing reporter fluorescence – flow cytometry, SAR analogs, SAR follow-up (AID 1014);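 note: Staphylococcus aureus RN6390 with RNAIII-GFP reporter stimulated by AIP; bacteria incubated with compound for 3 hours at 37 °C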", "details": "at 20 µM, stronger effect = higher value; inhibition of percent positive cells: measured here: percent reporter-positive cells", "units": {"inhibition of percent positive cells": "%"}}
{"smiles": "Cc1nnc(N2CCC(C(=O)Nc3ccc4c(c3)OCCO4)CC2)c2nn(-c3ccccc3)c(C)c12", "inhibition of mean fluorescence": "-7.3% (inactive)", "inhibition of percent positive cells": 0}
{"smiles": "O=C(NCCN1CCN(C(=O)c2cc(F)c(F)cc2Cl)CC1)c1cc(F)c(F)cc1Cl", "inhibition of percent positive cells": -1.2, "inhibition of mean fluorescence": "-25.7% (inactive)"}
{"smiles": "COc1ccc(S(=O)(=O)c2nnn3c2nc(Nc2ccc(C)cc2)c2ccccc23)cc1", "inhibition of percent positive cells": -0.3, "inhibition of mean fluorescence": "8.2% (inactive)"}
{"smiles": "Cc1ccc(C)c(S(=O)(=O)c2n[nH]n3c2nc(=O)c2sccc23)c1", "inhibition of percent positive cells": 0, "inhibition of mean fluorescence": "35.2% (active)"}
{"smiles": "O=C(NCC(c1cccnc1)N1CCN(c2ccc(F)cc2)CC1)c1cccs1", "note": "(stereo not given)", "inhibition of mean fluorescence": "20.1% (inactive)", "inhibition of percent positive cells": -0.3}
{"smiles": "Cc1cc(C)cc(Nc2c(F)c(F)c(F)c(F)c2C(=O)O)c1", "inhibition of percent positive cells": -0.2, "inhibition of mean fluorescence": "14% (inactive)"}
{"smiles": "O=C(NCC(c1cccnc1)N1CCN(c2ccc(F)cc2)CC1)c1ccccc1", "note": "(stereo not given)", "inhibition of mean fluorescence": "10% (inactive)", "inhibition of percent positive cells": -0.2}
{"smiles": "Nc1c(Nc2ccccc2C(=O)O)c2ccccc2oc1=O", "inhibition of mean fluorescence": "0% (inactive)", "inhibition of percent positive cells": -2.2}
{"smiles": "COc1ccc(N2CCN(C(CNC(=O)c3cccc(Cl)c3)c3cccnc3)CC2)cc1", "note": "(stereo not given)", "inhibition of mean fluorescence": "-42% (inactive)", "inhibition of percent positive cells": -1.7}
{"smiles": "O=C(O)c1ccccc1Nc1nc(N2CCCC2)nc(N2CCCC2)n1", "inhibition of mean fluorescence": "10.8% (inactive)", "inhibition of percent positive cells": -0.3}
{"smiles": "COc1cc(Nc2cc(C)nc3nc(C)nn23)c(C(=O)O)cc1OC", "inhibition of percent positive cells": 0.5, "inhibition of mean fluorescence": "-11.6% (inactive)"}
{"smiles": "COc1c(F)c(F)c(C(=O)O)c(Nc2ccccc2)c1F", "inhibition of mean fluorescence": "-23.9% (inactive)", "inhibition of percent positive cells": -2.3}
{"smiles": "Cc1ccc(Nc2ncccc2C(=O)O)cc1", "inhibition of percent positive cells": -1.3, "inhibition of mean fluorescence": "-7.8% (inactive)"}
{"smiles": "CC(=O)c1ccc(Nc2nc3c(S(=O)(=O)c4ccccc4)nnn3c3ccccc23)cc1", "inhibition of percent positive cells": 0.1, "inhibition of mean fluorescence": "11.9% (inactive)"}
{"smiles": "Cc1oc2ccc(O)cc2c1C(=O)OC(C)C", "inhibition of mean fluorescence": "-11.3% (inactive)", "inhibition of percent positive cells": 0.1}
{"smiles": "CC1CC(C)CN(C(C(=O)Nc2ccc(C(C)C)cc2)c2ccc3c(c2)OCO3)C1", "note": "(stereo not given)", "inhibition of mean fluorescence": "19.3% (inactive)", "inhibition of percent positive cells": -1.5}
{"smiles": "O=C(NC1CCCC1)C(c1cc2c(cc1[N+](=O)[O-])OCO2)N1CCN(C2CCCCC2)CC1", "note": "(stereo not given)", "inhibition of percent positive cells": -1.4, "inhibition of mean fluorescence": "-24.8% (inactive)"}
{"smiles": "CC(=O)c1c(C)oc2c1cc(O)c1ccccc12", "inhibition of percent positive cells": -0.2, "inhibition of mean fluorescence": "9.1% (inactive)"}
{"smiles": "CC(C)(C)c1ccc(S(=O)(=O)c2n[nH]n3c2nc(=O)c2ccccc23)cc1", "inhibition of percent positive cells": -1.8, "inhibition of mean fluorescence": "13.3% (inactive)"}
{"smiles": "CC1CCN(C(C(=O)NC2CCCCC2)c2cc3c(cc2[N+](=O)[O-])OCO3)CC1", "note": "(stereo not given)", "inhibition of mean fluorescence": "6% (inactive)", "inhibition of percent positive cells": 0.7}
{"smiles": "CN=C1NC(=O)CC(C(=O)Nc2ccc3ccccc3c2)S1", "note": "(stereo not given)", "inhibition of mean fluorescence": "-1.7% (inactive)", "inhibition of percent positive cells": -0.3}
{"smiles": "O=C(NCC(c1cccnc1)N1CCN(c2ccc(F)cc2)CC1)C1CC1", "note": "(stereo not given)", "inhibition of percent positive cells": 0.1, "inhibition of mean fluorescence": "-43% (inactive)"}
{"smiles": "CC(C)c1ccc(NC(=O)C(c2cc3c(cc2[N+](=O)[O-])OCO3)N2CCCCC2)cc1", "note": "(stereo not given)", "inhibition of mean fluorescence": "29% (inactive)", "inhibition of percent positive cells": -0.2}
{"smiles": "COc1ccc(CC(=O)Nc2oc(-c3ccccc3)c(-c3ccccc3)c2C#N)cc1", "inhibition of mean fluorescence": "42.6% (active)", "inhibition of percent positive cells": 1.3}
{"smiles": "O=C(CN1CC(=O)Oc2ccccc21)Nc1ccc2c(c1)OCO2", "inhibition of mean fluorescence": "-25.8% (inactive)", "inhibition of percent positive cells": -0.2}
{"smiles": "O=C(O)c1ccccc1Nc1c([N+](=O)[O-])c(=O)oc2ccccc12", "inhibition of percent positive cells": -1.7, "inhibition of mean fluorescence": "-23.2% (inactive)"}
{"smiles": "COc1cccc(-n2cc(C(=O)N=C3NC(=O)CS3)c3ccccc3c2=O)c1", "inhibition of mean fluorescence": "-5.7% (inactive)", "inhibition of percent positive cells": 0}
{"smiles": "Cc1ccc(N=C2NC(=O)CC(C(=O)Nc3cccc4ccccc34)S2)cc1", "note": "(stereo not given)", "inhibition of mean fluorescence": "-4.5% (inactive)", "inhibition of percent positive cells": -0.7}
{"smiles": "COc1ccc(NC(=O)C(c2cc3c(cc2[N+](=O)[O-])OCO3)N2CCN(C=O)CC2)cc1", "note": "(stereo not given)", "inhibition of percent positive cells": 0, "inhibition of mean fluorescence": "-23.1% (inactive)"}
{"smiles": "CSCCC(NC(=O)c1ccccc1)C(=O)OCC(=O)Nc1sc2c(c1C#N)CCCC2", "note": "(stereo not given)", "inhibition of percent positive cells": -0.2, "inhibition of mean fluorescence": "40.6% (active)"}
{"smiles": "COc1ccc(S(=O)(=O)c2nnn3c2nc(Nc2ccccc2)c2ccccc23)cc1", "inhibition of percent positive cells": 0.4, "inhibition of mean fluorescence": "-22.4% (inactive)"}
{"smiles": "O=C(Nc1ccc2c(c1)OCO2)C(c1ccccc1)N1CCN(C(=O)c2ccco2)CC1", "note": "(stereo not given)", "inhibition of percent positive cells": 1, "inhibition of mean fluorescence": "-23.7% (inactive)"}
{"smiles": "O=C(O)c1cc(Nc2ccccc2C(=O)O)nc(Nc2ccccc2C(=O)O)n1", "inhibition of percent positive cells": -0.3, "inhibition of mean fluorescence": "2.4% (inactive)"}
{"smiles": "O=C(NCC(c1cccnc1)N1CCN(c2ccccc2F)CC1)c1ccccc1F", "note": "(stereo not given)", "inhibition of percent positive cells": -0.4, "inhibition of mean fluorescence": "-1.3% (inactive)"}
{"smiles": "O=C(NCC(c1cccnc1)N1CCN(c2ccc(F)cc2)CC1)c1ccccc1F", "note": "(stereo not given)", "inhibition of percent positive cells": 0.3, "inhibition of mean fluorescence": "-2.2% (inactive)"}
{"smiles": "O=C1CS/C(=N\\C(=O)N2c3ccccc3Sc3ccccc32)N1", "inhibition of mean fluorescence": "91.4% (active)", "inhibition of percent positive cells": 52.4}
{"smiles": "COc1ccc(S(=O)(=O)c2nnn3c2nc(Nc2cccc(C)c2)c2ccccc23)cc1", "inhibition of percent positive cells": 0.1, "inhibition of mean fluorescence": "-7.2% (inactive)"}
{"smiles": "CC1CCN(CC2CCN(C(=O)Nc3ccc4c(c3)OCCO4)CC2)CC1", "inhibition of percent positive cells": 0, "inhibition of mean fluorescence": "-3.7% (inactive)"}
{"smiles": "O=C(NCC(c1cccnc1)N1CCN(c2ccccc2F)CC1)C1CCCCC1", "note": "(stereo not given)", "inhibition of percent positive cells": -0.1, "inhibition of mean fluorescence": "-12.9% (inactive)"}
{"smiles": "COc1ccc(C(=O)NCC(c2cccnc2)N2CCN(c3ccc(F)cc3)CC2)cc1", "note": "(stereo not given)", "inhibition of percent positive cells": -0.3, "inhibition of mean fluorescence": "-13.4% (inactive)"}
